According to PubChem BioAssay (NCATS):
Values joined by “and” are separate entries in the source; they are usually repeats but may differ in a detail not shown here. Identical values can stand only once. Inconclusive results are not listed. Active and inactive are the calls of the source. Calls follow the shape of the dose curve; as a rule, active = well fitted cell-killing curve with a large enough effect; inconclusive = small, poorly fitted or top-dose-only effect, or effect the other way; inactive = no such curve, though single readings can be large or run the other way.

Assay: Viability qHTS for spleen associated tyrosine kinase inhibitor (SYKi) drug resistant MV4-11 cells (AID 1963824); also: nearly all actives have a fitted effect of over 35% in size
Details: SYKi-resistant MV4-11 viability, CellTiter-Glo, 72 h; series mostly up to 45 µM
In short: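 CellTiter-Glo luminescence, read 10 min after reagent addition, reports viability after a 72 hr compound exposure. Cells are an MV4-11 line made resistant to SYK inhibition, seeded at 500 per well onto compound-containing plates.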
Potency is read from the fitted curve at half-maximal effect.

| SMILES | Potency |
| --- | --- |
| CC(O)C(=O)O (stereo not given) | inactive |
| COc1cccc(-c2cc(F)ccc2C2Cc3nc(N)nc(C)c3C(=O)N2)n1 (stereo not given) | 0.0186 µM (active) |
| O=c1cc(N2CCOCC2)oc2c(-c3ccc4c(c3)OCCO4)csc12 | 0.59 µM (active) |
| CCc1cc2cc(OC)c(OC)cc2c(Cc2ccccc2)n1 | 10.6 µM (active) |
| COc1cc(O)cc(O)c1 | inactive |
| O=C(Nc1cnn2ccc(N3CCC[C@@H]3c3cc(F)ccc3F)nc12)N1CC[C@H](O)C1 | inactive |
| CCNC(=O)NCCCOc1cccc(CN2CCCCC2)c1 | inactive |
| CN(C)C/C=C/C(=O)Nc1ccc(C(=O)N2CCC[C@@H](Nc3ncc(Cl)c(-c4c[nH]c5ccccc45)n3)C2)cc1 | 0.0934 µM (active) |
| CCCCOc1nc(N)c2c(n1)N(Cc1cccc(CN3CCCC3)c1)CC(=O)N2 | 23.5 µM (active) |
| O=c1ncccn1[C@@H]1O[C@H](CO)[C@@H](O)[C@H]1O | 16.6 µM (active) |
| Nc1c(I)cc(I)c(C(=O)N(CCC(=O)O)c2ccccc2)c1I | inactive |
| Cc1[nH]c2ccc(F)cc2c1-c1nc2c3cccnc3c3ncccc3c2[nH]1 | 0.184 µM (active) |
| COC1CC(C(=O)c2ccc3c(N)ncc(-c4ccc(-c5cnn(C)c5)cc4)c3n2)C1 (stereo not given) | 0.296 µM (active) |
| Clc1ccccc1CN1CCc2sccc2C1 | 18.8 µM (active) |
| CC1(C)O[C@@H]2C[C@H]3[C@@H]4CCC5=CC(=O)C=C[C@]5(C)[C@@]4(F)[C@@H](O)C[C@]3(C)[C@]2(C(=O)CO)O1 | 10.6 µM (active) |
| Cc1ccccc1N1CCN(CCc2nnc3n2CCCC3)CC1 | inactive |
| Oc1ccc(Cl)cc1Cc1cc(Cl)ccc1O | 11.9 µM (active) |
| CN[C@@H]1[C@H](O[C@H]2[C@H](O[C@@H]3[C@@H](O)[C@H](O)[C@@H](N=C(N)N)[C@H](O)[C@H]3N=C(N)N)O[C@@H](C)[C@]2(O)C=O)O[C@@H](CO)[C@H](O)[C@H]1O | inactive |
| CC(=O)OCC(=O)[C@@]1(O)CCC2C3CCC4=CC(=O)CC[C@]4(C)C3[C@@H](O)C[C@@]21C (stereo not given in full) | inactive |
| CC1=C(/C=C/C(C)=C/C=C/C(C)=C\C(=O)O)C(C)(C)CCC1 | 6.61 µM (active) |

| SMILES | Potency |
| --- | --- |
| Cc1c(C)c2c(c(C)c1OC(=O)CCC(=O)OCCO)CC[C@@](C)(CCC[C@H](C)CCC[C@H](C)CCCC(C)C)O2 | inactive |
| CC(=O)O[C@]1(C(C)=O)CC[C@H]2[C@@H]3C=C(Cl)C4=CC(=O)[C@@H]5C[C@@H]5[C@]4(C)[C@H]3CC[C@@]21C | 14.6 µM (active) |
| C=CCN1CCc2nc(N)sc2CC1 | inactive |
| C[C@]12CCC(=O)C=C1[C@@H]1C[C@@H]1[C@H]1[C@@H]3[C@@H]4C[C@@H]4[C@@]4(CCC(=O)O4)[C@@]3(C)CC[C@@H]12 | 21.1 µM (active) and 18.6 µM (active) |
| CC1(C)C(N(O)C(=O)Nc2ccc(Cl)cc2)N(c2ccc(Cl)cc2)C(=O)N1CC(=O)N/N=C/C=C/c1ccc([N+](=O)[O-])o1 (stereo not given) | 2.63 µM (active) |
| CC[C@]12C=CCN3CC[C@@]4(c5cc([C@@]6(C(=O)OC)CC7C[C@@H](C(C)(F)F)CN(Cc8c6[nH]c6ccccc86)C7)c(OC)cc5N(C)[C@H]4[C@@](O)(C(=O)OC)[C@@H]1OC(C)=O)[C@@H]32 (stereo not given in full) | 0.105 µM (active) |
| Cc1cc(-n2c(=O)ccc3cnc4[nH]ccc4c32)ccc1F | 18.6 µM (active) |
| CC(=O)Oc1cccc(O)c1 | inactive |
| COC(=O)C(c1ccccc1Cl)N1CCc2sccc2C1 (stereo not given) | inactive |
| CCNC(=O)CCC/C=C\C[C@@H]1[C@@H](/C=C/C(O)CCc2ccccc2)[C@@H](O)C[C@@H]1O (stereo not given in full) | 14.8 µM (active) |
| CS(=O)(=O)Nc1ccc([N+](=O)[O-])cc1Oc1ccccc1 | 14.8 µM (active) |
| Cc1cc(C)c2c(c1)[C@@H](N(Cc1cc(C(F)(F)F)cc(C(F)(F)F)c1)c1nnn(C)n1)CCCN2CC1CCC(C(=O)O)CC1 (stereo not given in full) | 18.6 µM (active) |
| CC[C@@]1(O)C(=O)OCc2c1cc1n(c2=O)Cc2c-1nc1cc(F)c(C)c3c1c2[C@@H](N)CC3 | 0.0042 µM (active) |
| O=C(O)CNC(=O)CNC(=O)CNC(=O)CSC(=O)c1ccccc1 | inactive |
| CC1(C)O[C@@H]2C[C@H]3[C@@H]4CCC5=CC(=O)CC[C@]5(C)[C@@]4(F)[C@@H](O)C[C@]3(C)[C@]2(C(=O)CCl)O1 | 18.8 µM (active) |
| OC[C@H]1O[C@@H](n2cnc3c(=S)nc[nH]c32)[C@H](O)[C@@H]1O | 1.19 µM (active) |
| COc1ccccc1[C@H](c1cccc2ccccc12)[C@@](C)(C#N)C(=O)N1CCC(c2cccc(C(F)(F)F)c2)CC1 | 8.33 µM (active) |
| CCOC(=O)O[C@]1(C(=O)OCCl)CC[C@H]2[C@@H]3CCC4=CC(=O)C=C[C@]4(C)[C@H]3[C@@H](O)C[C@@]21C | inactive |
| COc1cc([C@H]2Oc3cc([C@H]4Oc5cc(O)cc(O)c5C(=O)[C@@H]4O)ccc3O[C@@H]2CO)ccc1O | 18.6 µM (active) |
| COC(=O)C1=C(C)NC(c2ncc(F)cc2F)=N[C@@H]1c1ccc(F)cc1Cl | 20.9 µM (active) |
